Laboratory results from PubChem BioAssay AID1893 (NMMLSC, 2009).
About 120 (2%) of roughly 5,900 compounds were called active. Only a sample is shown. Values without a mark were called inactive. Rule as the data show it: active = percent response mostly above about 71% (no sharp cut-off); inactive = mostly below about 38%.

System: MEKK2 (MAP3K2) mutant PB1 domain binding MEK5, human
Assay: mutant MEKK2 PB1-MEK5 binding signal retest – biochemical, single concentration, multiplex bead flow cytometry, confirmation (AID 1893);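 also: higher means compound restores mutant binding toward wildtype level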
Conditions: Alexa488-MEK5 binding to MEKK2 mutant, at 10 µM, hits give high values

For Cc1c(-c2ccccc2)cn2c1-c1ccc(C)n1CC2, which percent response is on record?
The percent response was 0%.

Which percent response does the source give for CCCN(CCC)c1nc2c(C)cccn2c(=O)c1/C=C1/SC(=S)N(Cc2ccco2)C1=O here?
Its percent response is -17%.

Which percent response does the source give for O=C(O)c1cccnc1NC1CCCC1 here?
The percent response was 13%.

How did the percent response turn out when CCCc1nnc(SCC(=O)N2C(C)CCCC2C)n1CC (stereo not drawn) was run?
Its percent response is 10%.

For C/C=C/c1ccc(OCCCCN2CCC(C)CC2)c(OC)c1, which percent response is on record?
Its percent response is 4%.

For CNC(C)C#Cc1ccc2sc3cc(OC)c(OC)cc3c(=O)c2c1 (stereo not drawn), which percent response is on record?
The percent response was 16%.

Which percent response does the source give for Cc1cc(C(=O)OCC(=O)N2c3ccccc3NC(=O)C2(C)C)c(C)n1-c1ccccc1 here?
Its percent response is 1%.

With Cc1ccc(NC(=O)COc2ccc(-n3ccnc3)cc2)cc1Cl as the molecule, how does the percent response read?
Its percent response is 21%.

How did the percent response turn out when Cc1ccc(C(=O)NC(=S)Nc2ccc3[nH]c(=O)[nH]c3c2)cc1C was run?
Its percent response is 4%.

For O=C1Nc2ccc(Br)cc2/C1=N/N=C/C1=C(N2CCOCC2)C(=C\c2ccccc2)/CC1, which percent response is on record?
Its percent response is -20%.

For C#CCOCCOCCOCCNc1nc(N2CCN(C(=O)[C@H](CCCCN)n3cc([C@@H](N)C(C)CC)nn3)CC2)nc(N2CCN(C(=O)[C@H](Cc3ccc(O)cc3)n3cc([C@@H](N)C(C)CC)nn3)CC2)n1 (stereo partly drawn), which percent response is on record?
The percent response was 52%.

COc1ccc(S(=O)(=O)Nc2ccc3oc(C)c(C(C)=O)c3c2)cc1 was tested. Which percent response did it give?
The percent response was -3%.

For O=C(Cc1cccs1)N/N=C/c1ccc(OCc2ccccc2)cc1, which percent response is on record?
The percent response was 3%.

With N#C/C(=C\C1=C(N2CCOCC2)C(=C\c2ccccc2)/CC1)C(=O)Nc1ccccc1F as the molecule, how does the percent response read?
The percent response was -38%.

Which percent response does the source give for Cc1cc(C)nc(-n2ncc3c2CC(c2ccc(C(C)C)cc2)CC3=O)n1 (stereo not drawn) here?
Its percent response is 0%.

How did the percent response turn out when Cc1ccc(Nc2nc(CSc3nnc(-c4ccncc4)n3-c3ccccc3C)cs2)cc1 was run?
Its percent response is 1%.

Which percent response does the source give for COc1ccc(N2CCN(Cc3nnc(-c4ccccc4)o3)CC2)cc1 here?
Its percent response is -5%.

How did the percent response turn out when Cc1nc(N=C(N)N)nc2c(C)cccc12 was run?
Its percent response is 10%.

Cn1c(=NC(=O)CSCC(=O)N2CCOCC2)sc2ccccc21 was tested. Which percent response did it give?
The percent response was -15%.

For Cc1cc(C)c(NC(=O)C[N+](C)(C)CC(O)COc2cccc3ccccc23)c(C)c1 (stereo not drawn), which percent response is on record?
Its percent response is 35%.

CCCCn1c(SCC(=O)NCCc2ccc(OC)c(OC)c2)nc2c1c(=O)n(C)c(=O)n2C was tested. Which percent response did it give?
The percent response was 0%.

With CCOc1cc(C(=O)OCC(=O)Nc2cccc(C)c2)ccc1OCC(=O)N1CCOCC1 as the molecule, how does the percent response read?
The percent response was 0%.

For COc1ccccc1N1CCN(CCCCOc2ccc(F)cc2)CC1, which percent response is on record?
The percent response was 0%.

How did the percent response turn out when Cc1ccc(S(=O)(=O)NC(=O)N2CCCC(C)(C)C2)cc1 was run?
Its percent response is -1%.

How did the percent response turn out when O=C(O)c1cc(Cl)c(Cl)cc1C(=O)Nc1cccc2ncccc12 was run?
Its percent response is -2%.

With COc1ccc(-c2[nH]ncc2CN(C)Cc2c(C)n[nH]c2C)c(OC)c1 as the molecule, how does the percent response read?
The percent response was 11%.

For CCN1CCN(c2nc(Nc3cc(OC)ccc3OC)nc(Nc3cc(OC)ccc3OC)n2)CC1, which percent response is on record?
The percent response was 25%.

C=CCn1c(=S)sc2c(=O)[nH]c(C)nc21 was tested. Which percent response did it give?
The percent response was 1%.

O=C(NC1CCN(Cc2ccccc2)CC1)c1cc(Br)c(Br)[nH]1 was tested. Which percent response did it give?
Its percent response is 18%.

Which percent response does the source give for CC(=O)Nc1ccc(-c2nc3ccccc3o2)cc1 here?
The percent response was -2%.

How did the percent response turn out when Cc1c(C#N)c2ncn(CC#N)c(=O)c2n1-c1ccccc1 was run?
Its percent response is -7%.

Which percent response does the source give for O=C(NCC1CCCCC1)c1cc(S(=O)(=O)N2CCCCC2)ccc1N1CCOCC1 here?
The percent response was -16%.

For COc1cc(/C=C2\SC(=S)N(Nc3ncc(C(F)(F)F)cc3Cl)C2=O)cc(OC)c1OC, which percent response is on record?
Its percent response is -10%.

Which percent response does the source give for COc1ccc(CC(=O)N2N=C(C)CC2(O)C(F)(F)F)cc1 (stereo not drawn) here?
Its percent response is -3%.

How did the percent response turn out when Cc1cccc(-c2ncc(CN3CCC(CO)(CCCc4ccccc4)CC3)cn2)c1 was run?
Its percent response is 9%.

For O=C(CSc1ccc(-c2ccc(F)cc2)nn1)Nc1ccc2c(c1)OCCO2, which percent response is on record?
The percent response was 4%.

With Cc1cccc(OCC(O)CN2CCN(CCN3C(=O)c4cccc5cccc(c45)C3=O)CC2)c1C (stereo not drawn) as the molecule, how does the percent response read?
The percent response was 3%.

How did the percent response turn out when CCc1ccc(-c2nn(-c3ccccc3)cc2CSC(=N)N)cc1 was run?
Its percent response is 68%.

For COc1cc(C)nc(N2CCCC(C(=O)NCC(C)C)C2)n1 (stereo not drawn), which percent response is on record?
Its percent response is -2%.

Which percent response does the source give for CCN(CC)CCC(c1ccc2c(c1)OCO2)c1c(OC)cc(OC)c2c(-c3ccccc3)cc(=O)oc12 (stereo not drawn) here?
The percent response was 28%.

For O=C(O)C1CCN(c2ccc([N+](=O)[O-])cc2[N+](=O)[O-])CC1, which percent response is on record?
Its percent response is 6%.

For N/C(=N\OS(=O)(=O)c1cccc([N+](=O)[O-])c1)c1ccncc1, which percent response is on record?
Its percent response is 3%.

COc1ccc(CCNC(=O)CSc2nnc3ccc(-c4ccncc4)nn23)cc1 was tested. Which percent response did it give?
The percent response was 6%.

CCc1ccc2nc(Nc3ncc(C(C)=O)c(C)n3)nc(C)c2c1 was tested. Which percent response did it give?
Its percent response is 0%.

O=C(c1ccc(Br)o1)N(c1ccccn1)C1CCCCC1 was tested. Which percent response did it give?
The percent response was 3%.

How did the percent response turn out when Cc1cccc(CSc2nnc(C)c(=O)n2N)c1 was run?
Its percent response is -2%.

Which percent response does the source give for O=C(NC1CCN(Cc2ccccc2)CC1)c1ccc(Oc2cc(Cl)cc(Cl)c2)o1 here?
The percent response was 10%.

Which percent response does the source give for c1ccc2c(c1)C(=NC1CCCCC1)NC2=NC1CCCCC1 here?
The percent response was 18%.

How did the percent response turn out when Cc1ccccc1C(=O)NNC(=O)CN1C(=O)c2ccccc2C1=O was run?
Its percent response is -10%.

Cn1c(SCc2nc3ccccc3s2)nnc1-c1ccc2c(c1)OCO2 was tested. Which percent response did it give?
Its percent response is 0%.

How did the percent response turn out when CCN1CCN(CCNC(=O)c2ccc(/C=C3/Sc4ccccc4N(Cc4cccc(C)c4)C3=O)cc2)CC1 was run?
The percent response was 79% (active).

How did the percent response turn out when CNC(=O)/C(=C\C=C\c1ccccc1)NC(=O)c1ccc([N+](=O)[O-])cc1 was run?
The percent response was 7%.

For c1ccc(Nc2nc(N3CCOCC3)c3ccccc3n2)cc1, which percent response is on record?
The percent response was 21%.

For O=C(NCCCN1CCCCCC1)c1ccc(N2CCCC2=O)cc1, which percent response is on record?
The percent response was 38%.

Which percent response does the source give for CCOC(=O)c1c(Cc2ccc(Cl)cc2)c[nH]c1C here?
Its percent response is 0%.

For CCOC(=O)c1c(NC(=O)c2ccc(S(=O)(=O)N(C)CC3CCCO3)cc2)sc2c1CC(C)(C)NC2(C)C (stereo not drawn), which percent response is on record?
Its percent response is 7%.

How did the percent response turn out when COc1cccc(OC)c1C(=O)Nc1ccc(Cc2ccncc2)cc1 was run?
The percent response was -2%.

How did the percent response turn out when Cc1ccc(S(=O)(=O)/N=S(\C)C(C)C)cc1 (stereo not drawn) was run?
Its percent response is -3%.

CCCn1c(=N)n(CC(=O)c2ccc(Cl)c(Cl)c2)c2ccccc21 was tested. Which percent response did it give?
The percent response was 33%.

CCN(CC)CCOCCOc1ccc(Cl)c2ccccc12 was tested. Which percent response did it give?
Its percent response is 22%.

Cc1cccn2c(=O)c(/C=C3\SC(=S)N(CC(C)C)C3=O)c(NCCCOC(C)C)nc12 was tested. Which percent response did it give?
The percent response was -25%.

How did the percent response turn out when CC(=O)Nc1ccc(N2CCOCC2)c(C(=O)Nc2cccc(C)c2)c1 was run?
Its percent response is 3%.

With O=C(O)CCCC(=O)Nc1ccc(Oc2cccc(C(F)(F)F)c2)nc1 as the molecule, how does the percent response read?
Its percent response is 4%.

With COc1cccc(Nc2ncccc2C(=O)O)c1 as the molecule, how does the percent response read?
The percent response was -5%.

Which percent response does the source give for O=C(CN1CCN(C(=O)c2ccco2)CC1)Nc1ccc(Cl)c(C(F)(F)F)c1 here?
Its percent response is 7%.

How did the percent response turn out when Cc1ccc(NC(=S)N(CCCN2CCCC2)Cc2cccn2Cc2ccc(Cl)cc2)cc1 was run?
The percent response was 13%.

For CCNC(=O)CSc1nc(-c2ccccc2)cs1, which percent response is on record?
Its percent response is -1%.

COc1ccc(CCn2c(NN=C3CCCC3)nc3c2c(=O)[nH]c(=O)n3C)cc1 was tested. Which percent response did it give?
Its percent response is 3%.

COc1cccc(OCC(=O)NNC(=O)c2cnccn2)c1 was tested. Which percent response did it give?
Its percent response is -1%.

Which percent response does the source give for Cn1ccc(=Nc2ccc(NC(=O)c3ccc(N=c4ccn(C)c5ccc([N+](=O)[O-])cc45)cc3)cc2)cc1 here?
The percent response was 28%.

How did the percent response turn out when COc1cc(-c2nc(-c3ccncc3)no2)cc(OC)c1OC was run?
The percent response was 6%.

With FC(F)(F)c1nc(-c2ccccc2)ncc1-c1nnnn1-c1ccccc1 as the molecule, how does the percent response read?
The percent response was -6%.

How did the percent response turn out when O=c1[nH]c(=S)[nH]c2[nH]c(=S)[nH]c12 was run?
The percent response was -2%.

With O=C(OCC1O[C@@H](OC(=O)c2cc(O)c(O)c(O)c2)[C@@H](OC(=O)c2cc(O)c(O)c(O)c2)[C@@H](OC(=O)c2cc(O)c(O)c(O)c2)[C@@H]1OC(=O)c1cc(O)c(O)c(O)c1)c1cc(O)c(O)c(O)c1 (stereo partly drawn) as the molecule, how does the percent response read?
Its percent response is -34%.

COc1cccc(/C=N\NC(=O)C2=NNC(=O)C2C)c1O (stereo not drawn) was tested. Which percent response did it give?
Its percent response is 1%.

O=C(Cc1cccc2ccccc12)Nc1ccc2oc(-c3ccccc3)nc2c1 was tested. Which percent response did it give?
The percent response was 10%.

For C=CCn1c(P(C)(=O)O)nc2ccccc21, which percent response is on record?
The percent response was -4%.

For CCOC(=O)c1c(-c2ccccc2)csc1NC(=S)NC(=O)c1ccccc1, which percent response is on record?
Its percent response is 0%.

With Cc1ccc(C)c(CN2CCC(CNC(=O)Nc3ccc(C)c(F)c3)CC2)c1 as the molecule, how does the percent response read?
Its percent response is 20%.

With Cc1nc2cc(S(=O)(=O)C(F)(F)F)ccc2s1 as the molecule, how does the percent response read?
The percent response was -1%.

How did the percent response turn out when Cc1ccc(C(=O)N/C(=C/c2ccco2)C(=O)NCCc2c[nH]c3ccccc23)cc1C was run?
The percent response was -4%.

For CCN(CC)CCCNC(=O)c1ccc2c(=O)n(Cc3ccc4c(c3)OCO4)c(=S)[nH]c2c1, which percent response is on record?
Its percent response is 7%.

CCc1nnc(NC(=O)c2sc3nc(C)cc(COC)c3c2N)s1 was tested. Which percent response did it give?
The percent response was 7%.

Which percent response does the source give for Cc1cccc(/C=N/NC(=O)CNc2cccc3ccccc23)n1 here?
The percent response was 5%.

How did the percent response turn out when CC1CCN(C2=NC(=O)/C(=C/c3cn[nH]c3-c3ccccc3)S2)CC1 was run?
The percent response was -9%.

Which percent response does the source give for COc1ccc(C(=O)C[n+]2ccc(C)cc2)cc1 here?
Its percent response is 6%.

Which percent response does the source give for C[C@H]1CCC(=O)N([C@H](CSc2ccccc2)Cc2ccccc2)CC1 here?
The percent response was 8%.

For CN(C)c1ccc(/C=C2\NC(=S)N(Cc3ccccc3)C2=O)cc1, which percent response is on record?
Its percent response is -10%.

With CCN(CC)C(=O)CC(c1ccc2c(c1)OCO2)c1c(OC)cc(OC)c2c(-c3ccccc3)cc(=O)oc12 (stereo not drawn) as the molecule, how does the percent response read?
Its percent response is -4%.

Cc1cccc(CN2CCC(CNC(=O)Nc3ccc(F)c(Cl)c3)CC2)c1 was tested. Which percent response did it give?
Its percent response is 8%.

For Cn1c(C(=O)NCCCN2CCCCC2)cc2sccc21, which percent response is on record?
Its percent response is 10%.

Which percent response does the source give for CSCC[C@H](NC(=O)CCCn1nnc2ccccc2c1=O)C(=O)O here?
The percent response was 1%.

How did the percent response turn out when Cc1no[n+]([O-])c1COc1ccccc1/C=C1\NC(=S)NC1=O was run?
The percent response was -5%.
